Values joined by “and” are separate entries in the source; they are usually repeats but may differ in a detail not shown here. Equal values may be shown once. Results filed as inconclusive are left out. More than one record can exist for a structure, and the calls need not agree. Active and inactive are the calls of the source. How the source made its calls, unless noted: active means hit-call score of the fitted dose curve at least 0.9, where 1 is the maximum; inconclusive means response in the unintended direction; inactive means score below 0.9.

One may read the AC50 as the concentration at which the activity in the assay is half-maximal.

Experiment [1] in a line: ATG_RORE_CIS: Attagene CIS-FACTORIAL HepG2 Assay for human RAR-related Orphan Receptor Element (RORE) (AID 2282959; active means hit-call score of the fitted dose curve at least 0.9, where 1 is the maximum; inactive means score below 0.9). The settings on record: HepG2 Attagene cis-factorial RORE reporter, mRNA; actives raise or lower the signal. In short, it runs like this: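 A 24-hour exposure of transfected HepG2 hepatoma cells precedes RNA isolation and reporter RT-PCR. Labeled products are digested with HpaI and resolved by capillary electrophoresis, with gain or loss of signal scored relative to DMSO.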

Experiment [2] can be described thus: ATG_M_19_TRANS: Attagene TRANS-FACTORIAL HepG2 Assay for M19 Transcription Factor (Internal Marker) (AID 2282974). The settings on record: HepG2 Attagene TRANS-FACTORIAL M19 internal marker reporter. In short, it runs like this: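 Transfected HepG2 (GAL4-UAS MRTUs), 24 h compound, TriZol RNA, DNase-treated RT, reporter PCR, FAM label, HpaI digest, CE fluorescence; gain vs DMSO.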

The nature of experiment [3]: ATG_GAL4_TRANS: Attagene TRANS-FACTORIAL HepG2 Assay for GAL4 (Internal Marker) (AID 2282976). The settings on record: HepG2 Attagene TRANS GAL4 internal marker reporter. Summed up:
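Fluorescence from capillary electrophoresis of labelled RT-PCR products quantifies reporter mRNA induction after 24 h dosing of HepG2 cells carrying transfected GAL4-UAS reporter transcription units. Vehicle DMSO serves as baseline.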

Experiment [4] has as its target Glucocorticoid receptor (Homo sapiens) (UniProt P04150). Put plainly: ATG_GR_TRANS: Attagene TRANS-FACTORIAL HepG2 Assay for human Glucocorticoid Receptor (GR) (AID 2282978).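 Further: activators score as hits since higher reporter transcript over DMSO is fitted.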 The settings on record: HepG2 Attagene TRANS GR reporter, mRNA transcription. In short, it runs like this: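 After 24 h incubation with test chemical, transfected HepG2 cells were lysed for RNA; reporter cDNA was amplified, FAM-labelled, HpaI-digested and sized on a capillary analyser. Signal gain relative to DMSO was scored.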

Experiment [5] deals with Oxysterols receptor LXR-alpha (Homo sapiens) (UniProt Q13133). Put plainly: ATG_LXRa_TRANS: Attagene TRANS-FACTORIAL HepG2 Assay for human Liver X Receptor alpha (LXRa) (AID 2282980). The settings on record: HepG2 Attagene TRANS reporter, LXRa transactivation. Summed up: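 Transient HepG2 transfectants, 24 h dosing, RT-PCR/CE mRNA reporter quantitation; gain-of-signal vs DMSO.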
Oxysterols receptor LXR-alpha (Homo sapiens), sequence (Q13133 whole entry, looked up): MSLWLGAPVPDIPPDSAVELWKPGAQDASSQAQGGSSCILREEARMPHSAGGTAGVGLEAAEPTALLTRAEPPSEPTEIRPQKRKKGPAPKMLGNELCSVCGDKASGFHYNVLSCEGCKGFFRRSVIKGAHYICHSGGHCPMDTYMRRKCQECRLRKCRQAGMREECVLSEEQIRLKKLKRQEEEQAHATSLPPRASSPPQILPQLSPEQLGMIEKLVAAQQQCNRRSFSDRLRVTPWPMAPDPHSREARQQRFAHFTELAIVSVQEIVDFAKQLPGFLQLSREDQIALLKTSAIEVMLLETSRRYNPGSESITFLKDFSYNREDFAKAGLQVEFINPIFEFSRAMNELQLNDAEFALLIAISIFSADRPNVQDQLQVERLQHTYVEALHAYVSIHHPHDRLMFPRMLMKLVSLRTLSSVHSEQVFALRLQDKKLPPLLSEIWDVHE

In experiment [6] the target is human Peroxisome Proliferator-activated Receptor delta (PPARd), PPARD (gene 5467) (UniProt Q03181). Put plainly: ATG_PPARd_TRANS: Attagene TRANS-FACTORIAL HepG2 Assay for human Peroxisome Proliferator-activated Receptor delta (PPARd) (AID 2283002). Summed up: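 Read-out is induced reporter mRNA, quantified by RT-PCR with fluorescent labelling and capillary electrophoresis after 24 h dosing. Cells are HepG2 transiently carrying multiple GAL4-UAS reporter units driven by exogenous NR-GAL4 chimeras; DMSO serves as baseline.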
human Peroxisome Proliferator-activated Receptor delta (PPARd), PPARD (gene 5467), sequence (Q03181 whole entry, looked up, the tested form may be a part): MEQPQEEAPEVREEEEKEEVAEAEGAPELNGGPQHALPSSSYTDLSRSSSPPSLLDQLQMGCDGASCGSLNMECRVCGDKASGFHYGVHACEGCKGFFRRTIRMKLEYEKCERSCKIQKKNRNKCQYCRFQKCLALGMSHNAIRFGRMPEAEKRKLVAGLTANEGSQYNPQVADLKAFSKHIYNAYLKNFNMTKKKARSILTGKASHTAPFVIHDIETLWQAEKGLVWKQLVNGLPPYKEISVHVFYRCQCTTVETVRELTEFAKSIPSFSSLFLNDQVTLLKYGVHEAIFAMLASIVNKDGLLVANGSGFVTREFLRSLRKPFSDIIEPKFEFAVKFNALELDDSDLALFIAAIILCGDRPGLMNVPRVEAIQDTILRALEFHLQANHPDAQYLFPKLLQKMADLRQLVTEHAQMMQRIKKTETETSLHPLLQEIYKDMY

Experiment [7] concerns the target Peroxisome proliferator-activated receptor gamma (Homo sapiens) (UniProt P37231). Kind of experiment: ATG_PPARg_TRANS: Attagene TRANS-FACTORIAL HepG2 Assay for human Peroxisome Proliferator-activated Receptor-gamma (PPARg) (AID 2283007). Summed up: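 Twenty-four hours after chemical dosing of transiently transfected HepG2 cells, isolated RNA was converted to cDNA, reporter sequences amplified and 6-FAM-labelled, then HpaI-digested and analysed by capillary electrophoresis. Signal increase against DMSO was fitted.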

Experiment [8] concerns the target Bile acid receptor (Homo sapiens) (UniProt Q96RI1). Kind of experiment: ATG_IR1_CIS: Attagene CIS-FACTORIAL HepG2 Assay for human Nuclear Receptor Subfamily 1 Group H Member 4 (NR1H4), IR1 submotif (AID 2282946; active means hit-call score of the fitted dose curve at least 0.9, where 1 is the maximum; inactive means score below 0.9). The settings on record: IR1 reporter transcription, actives raise or lower the signal. In short, it runs like this: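 HepG2 cells transiently transfected with multiplexed cis-element reporter units read endogenous transcription factor activity. After 24 h compound exposure, reporter mRNA was quantified by RT-PCR, fluorescent labelling, HpaI digestion and capillary electrophoresis; bidirectional fitting versus DMSO baseline.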

A short description of experiment [9]: ATG_PBREM_CIS: Attagene CIS-FACTORIAL HepG2 Assay for human Phenobarbital-responsive Enhancer Module (PBREM) (AID 2282955; active means hit-call score of the fitted dose curve at least 0.9, where 1 is the maximum; inactive means score below 0.9). The settings on record: HepG2 PBREM cis-reporter, Attagene multiplexed transcription; actives raise or lower the signal. Summed up:
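Measures endogenous factor action on a phenobarbital-responsive enhancer module. HepG2 transiently carrying cis reporters, 24 h treatment, mRNA read-out by RT-PCR plus capillary electrophoresis.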

In experiment [10] the target is Bile acid receptor (Homo sapiens) (UniProt Q96RI1). Put plainly: ATG_FXR_TRANS: Attagene TRANS-FACTORIAL HepG2 Assay for Farnesoid X Receptor (FXR) (AID 2282979).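 Further: hits raise reporter mRNA above DMSO so AC50 marks FXR activation.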 The settings on record: HepG2 Attagene TRANS FXR-GAL4 reporter transcription. Summed up: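 Chimeric FXR-GAL4 activity in transiently transfected human HepG2 liver cells is scored as induction of reporter mRNA after 24 h of dosing. Detection uses RT-PCR with fluorescent labelling and capillary electrophoresis, with DMSO serving as baseline.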
Bile acid receptor (Homo sapiens), sequence (Q96RI1 whole entry, looked up, the tested form may be a part): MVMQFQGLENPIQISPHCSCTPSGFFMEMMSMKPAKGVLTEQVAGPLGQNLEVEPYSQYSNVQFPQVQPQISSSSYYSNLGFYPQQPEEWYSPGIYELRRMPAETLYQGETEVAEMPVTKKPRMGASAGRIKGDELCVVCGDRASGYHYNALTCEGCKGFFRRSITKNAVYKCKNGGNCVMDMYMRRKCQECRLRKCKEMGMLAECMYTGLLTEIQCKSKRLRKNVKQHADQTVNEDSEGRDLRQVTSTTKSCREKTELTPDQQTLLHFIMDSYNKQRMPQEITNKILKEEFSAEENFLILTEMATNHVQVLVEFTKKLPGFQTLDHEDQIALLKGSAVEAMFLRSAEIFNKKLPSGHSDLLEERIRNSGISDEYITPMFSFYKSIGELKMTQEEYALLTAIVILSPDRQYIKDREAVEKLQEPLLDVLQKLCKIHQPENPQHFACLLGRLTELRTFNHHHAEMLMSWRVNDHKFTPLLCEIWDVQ

Experiment [11] deals with human RAR-related Orphan Receptor beta (RORb), RORB (gene 6096) (UniProt Q92753). Put plainly: ATG_RORb_TRANS: Attagene TRANS-FACTORIAL HepG2 Assay for human RAR-related Orphan Receptor beta (RORb) (AID 2283010). In short, it runs like this:
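Read-out is reporter mRNA induction, quantified by RT-PCR with fluorescent capillary electrophoresis, 24 h post-dose in transiently transfected HepG2 expressing exogenous NR-Gal4 chimera. Activity fitted upward versus DMSO.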

Experiment [12] addresses Nuclear receptor subfamily 1 group I member 3 (Homo sapiens) (UniProt Q14994). Kind of experiment: ATG_CAR_TRANS: Attagene TRANS-FACTORIAL HepG2 Assay for human Constitutive Androstane Receptor (CAR) (AID 2282969).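 Further: activators raise reporter mRNA above DMSO so AC50 marks induction.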 The settings on record: HepG2 Attagene TRANS-FACTORIAL CAR reporter. Summed up: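 Signal is reporter mRNA induction relative to DMSO, measured 24 h after dosing by RT-PCR with fluorescent primer extension and capillary electrophoresis. Human HepG2 liver cells carried transiently transfected chimeric NR-Gal4/GAL4-UAS reporter constructs.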

In experiment [13] the target is human Retinoid X Receptor beta (RXRb), RXRB (gene 6257) (UniProt P28702). Kind of experiment: ATG_RXRb_TRANS: Attagene TRANS-FACTORIAL HepG2 Assay for human Retinoid X Receptor beta (RXRb) (AID 2283013). In short, it runs like this:
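Readout is reporter transcript induction after 24 h dosing. It is measured by RT-PCR of total RNA followed by fluorescent capillary electrophoresis. HepG2 liver cells carry transfected multiple reporter units driven by an exogenous RXRb-Gal4 fusion; activity is relative to DMSO.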

In experiment [14] the target is human Vitamin D Receptor (VDR), VDR (gene 7421) (UniProt P11473). Put plainly: ATG_VDR_TRANS: Attagene TRANS-FACTORIAL HepG2 Assay for human Vitamin D Receptor (VDR) (AID 2283022). Summed up: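 Fluorescence of labelled reporter cDNA fragments, resolved by capillary electrophoresis, gives mRNA induction after 24 h treatment of HepG2 cells carrying transfected Gal4-fusion reporter units. Activity is fitted in the positive direction with DMSO as baseline.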
human Vitamin D Receptor (VDR), VDR (gene 7421), sequence (P11473 whole entry, looked up, the tested form may be a part): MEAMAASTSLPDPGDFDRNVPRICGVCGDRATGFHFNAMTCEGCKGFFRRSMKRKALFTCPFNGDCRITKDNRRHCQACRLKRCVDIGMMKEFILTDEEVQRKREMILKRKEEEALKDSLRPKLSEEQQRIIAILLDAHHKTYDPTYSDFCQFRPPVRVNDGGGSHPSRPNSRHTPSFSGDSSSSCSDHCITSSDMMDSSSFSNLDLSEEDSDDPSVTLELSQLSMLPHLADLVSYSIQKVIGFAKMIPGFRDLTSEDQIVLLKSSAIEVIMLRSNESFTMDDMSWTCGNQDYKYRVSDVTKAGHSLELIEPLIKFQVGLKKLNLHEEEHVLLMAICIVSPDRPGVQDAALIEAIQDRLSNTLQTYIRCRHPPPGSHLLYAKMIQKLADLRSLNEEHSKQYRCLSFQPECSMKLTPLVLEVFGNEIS

The nature of experiment [15]: TOX21_p53_BLA_p2_viability: Viability Assessment in the Tox21 HCT-116 p53 Agonism Beta-lactamase Assay, Phase 2 (AID 2283591).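 Further: compound exposure lasted 16 h at 37 °C; actives lower the ATP signal meaning cytotoxicity.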 Summed up: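 Cytotoxicity readout: CellTiter-Glo ATP luminescence, 30 min at room temperature, after the beta-lactamase read. Cells were HCT116 exposed 16 h at 37C to compounds pin-transferred at 217-fold dilution from DMSO stocks.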
The nature of experiment [16]: TOX21_p53_BLA_p3_viability: Viability Assessment in the Tox21 HCT-116 p53 Agonism Beta-lactamase Assay, Phase 3 (AID 2283593).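 Further: cells exposed to compound for 16 h before reading.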 Summed up: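 Cellular ATP was quantified by CellTiter-Glo luminescence, read after 30 min at room temperature. Beforehand, HCT116 cells (4000/well) received compound 5 h post-seeding, 217-fold diluted from DMSO, then incubated 16 h at 37C.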

The target in experiment [17] is Cellular tumor antigen p53 (Homo sapiens) (UniProt P04637). Kind of experiment: TOX21_p53_BLA_p3_ratio: Tox21 HCT-116 p53 Agonism Beta-lactamase Assay, Ratio, Phase 3 (AID 2283596). Summed up:
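Cells were seeded at 4000/well, rested 5 h at 37C, then dosed with DMSO compound solutions (217-fold dilution) for 16 h. CCF4-AM substrate was loaded for 2 h at room temperature, and the 460/530 nm emission ratio was fitted for gain of signal versus DMSO.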

Experiment [18] in a line: ATG_ERE_CIS: Attagene CIS-FACTORIAL HepG2 Assay for Estrogen Response Element (ERE) (AID 2282940; active means hit-call score of the fitted dose curve at least 0.9, where 1 is the maximum; inactive means score below 0.9). The settings on record: HepG2 ERE cis-reporter, Attagene RNA transcript; actives raise or lower the signal. Summed up: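 HepG2 cells transiently transfected with cis-promoter-driven multiplexed reporter transcription units report endogenous TF activity. After 24 h compound exposure, reporter mRNA is quantified by RT-PCR with capillary electrophoresis fluorescence; bidirectional fitting versus DMSO baseline.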

Experiment [19] in a line: TOX21_p53_BLA_p4_viability: Viability Assessment in the Tox21 HCT-116 p53 Agonism Beta-lactamase Assay, Phase 4 (AID 2283597).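 Further: hits lower the luminescence signal meaning cytotoxicity.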 In short, it runs like this: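 Viability is taken as cellular ATP: after 16 h compound exposure of HCT116 cells and a 2 h room-temperature CCF4-AM substrate step, CellTiter-Glo reagent is added and luminescence is measured 30 min later.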
In experiment [20] the target is Cellular tumor antigen p53 (Homo sapiens) (UniProt P04637). Kind of experiment: TOX21_p53_BLA_p4_ratio: Tox21 HCT-116 p53 Agonism Beta-lactamase Assay, Ratio, Phase 4 (AID 2283601). In short, it runs like this: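 Signal is the blue/green (460nm/530nm) ratio of cleaved versus uncleaved CCF4-AM substrate, read after 2 h substrate loading. Cells were HCT116 carrying the p53-responsive beta-lactamase reporter, dosed 16 h at 37C, 5% CO2; CellTiter-Glo measured in parallel.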
Cellular tumor antigen p53 (Homo sapiens), sequence (P04637 whole entry, looked up): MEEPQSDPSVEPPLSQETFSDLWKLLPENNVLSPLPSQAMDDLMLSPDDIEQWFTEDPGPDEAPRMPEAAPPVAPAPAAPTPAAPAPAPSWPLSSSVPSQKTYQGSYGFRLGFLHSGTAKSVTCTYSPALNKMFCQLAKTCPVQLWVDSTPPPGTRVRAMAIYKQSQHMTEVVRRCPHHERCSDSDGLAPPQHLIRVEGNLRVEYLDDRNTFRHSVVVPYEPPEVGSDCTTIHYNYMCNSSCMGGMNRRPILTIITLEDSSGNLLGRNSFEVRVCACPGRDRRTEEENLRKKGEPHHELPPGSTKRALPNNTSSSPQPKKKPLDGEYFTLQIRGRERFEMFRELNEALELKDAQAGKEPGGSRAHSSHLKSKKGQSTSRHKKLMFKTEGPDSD

Peroxisome proliferator-activated receptor gamma (Homo sapiens), sequence (P37231 whole entry, looked up): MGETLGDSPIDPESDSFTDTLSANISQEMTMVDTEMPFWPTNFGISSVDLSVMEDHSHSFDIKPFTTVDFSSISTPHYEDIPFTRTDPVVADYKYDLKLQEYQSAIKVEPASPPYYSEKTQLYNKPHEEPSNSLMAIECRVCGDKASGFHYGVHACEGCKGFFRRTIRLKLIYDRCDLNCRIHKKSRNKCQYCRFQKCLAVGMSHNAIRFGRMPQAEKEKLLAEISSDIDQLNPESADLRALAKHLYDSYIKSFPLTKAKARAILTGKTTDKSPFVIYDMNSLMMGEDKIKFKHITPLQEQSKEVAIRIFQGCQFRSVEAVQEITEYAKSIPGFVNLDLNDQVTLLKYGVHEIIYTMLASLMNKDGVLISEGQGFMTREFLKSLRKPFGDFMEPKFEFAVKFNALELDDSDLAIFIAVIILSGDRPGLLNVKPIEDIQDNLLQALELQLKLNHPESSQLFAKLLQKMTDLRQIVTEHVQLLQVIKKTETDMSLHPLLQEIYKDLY
human Retinoid X Receptor beta (RXRb), RXRB (gene 6257), sequence (P28702 whole entry, looked up, the tested form may be a part): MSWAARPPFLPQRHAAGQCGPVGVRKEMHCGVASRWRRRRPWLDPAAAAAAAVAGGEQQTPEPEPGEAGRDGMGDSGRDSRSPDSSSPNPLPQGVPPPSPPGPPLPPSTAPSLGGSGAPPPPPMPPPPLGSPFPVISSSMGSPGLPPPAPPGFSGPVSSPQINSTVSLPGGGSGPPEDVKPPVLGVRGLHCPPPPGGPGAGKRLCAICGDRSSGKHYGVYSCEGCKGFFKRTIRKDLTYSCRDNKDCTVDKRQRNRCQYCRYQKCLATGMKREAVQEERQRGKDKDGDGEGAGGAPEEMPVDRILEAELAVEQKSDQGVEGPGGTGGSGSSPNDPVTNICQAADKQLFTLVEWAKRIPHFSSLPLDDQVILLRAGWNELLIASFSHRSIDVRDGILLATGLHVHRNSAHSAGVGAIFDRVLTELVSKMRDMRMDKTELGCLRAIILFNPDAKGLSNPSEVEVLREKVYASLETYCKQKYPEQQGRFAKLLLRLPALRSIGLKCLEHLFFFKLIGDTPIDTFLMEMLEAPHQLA
Nuclear receptor subfamily 1 group I member 3 (Homo sapiens), sequence (Q14994 whole entry, looked up, the tested form may be a part): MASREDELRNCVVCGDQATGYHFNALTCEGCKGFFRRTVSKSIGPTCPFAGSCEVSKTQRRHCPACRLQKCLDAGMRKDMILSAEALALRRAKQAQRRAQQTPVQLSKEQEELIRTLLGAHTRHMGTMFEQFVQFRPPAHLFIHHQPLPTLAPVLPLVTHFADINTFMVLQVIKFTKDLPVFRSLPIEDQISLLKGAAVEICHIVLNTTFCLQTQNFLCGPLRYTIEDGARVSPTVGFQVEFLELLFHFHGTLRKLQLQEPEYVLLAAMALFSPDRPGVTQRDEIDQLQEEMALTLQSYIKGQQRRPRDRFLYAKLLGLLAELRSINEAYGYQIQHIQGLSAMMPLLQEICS
Glucocorticoid receptor (Homo sapiens), sequence (P04150 whole entry, looked up): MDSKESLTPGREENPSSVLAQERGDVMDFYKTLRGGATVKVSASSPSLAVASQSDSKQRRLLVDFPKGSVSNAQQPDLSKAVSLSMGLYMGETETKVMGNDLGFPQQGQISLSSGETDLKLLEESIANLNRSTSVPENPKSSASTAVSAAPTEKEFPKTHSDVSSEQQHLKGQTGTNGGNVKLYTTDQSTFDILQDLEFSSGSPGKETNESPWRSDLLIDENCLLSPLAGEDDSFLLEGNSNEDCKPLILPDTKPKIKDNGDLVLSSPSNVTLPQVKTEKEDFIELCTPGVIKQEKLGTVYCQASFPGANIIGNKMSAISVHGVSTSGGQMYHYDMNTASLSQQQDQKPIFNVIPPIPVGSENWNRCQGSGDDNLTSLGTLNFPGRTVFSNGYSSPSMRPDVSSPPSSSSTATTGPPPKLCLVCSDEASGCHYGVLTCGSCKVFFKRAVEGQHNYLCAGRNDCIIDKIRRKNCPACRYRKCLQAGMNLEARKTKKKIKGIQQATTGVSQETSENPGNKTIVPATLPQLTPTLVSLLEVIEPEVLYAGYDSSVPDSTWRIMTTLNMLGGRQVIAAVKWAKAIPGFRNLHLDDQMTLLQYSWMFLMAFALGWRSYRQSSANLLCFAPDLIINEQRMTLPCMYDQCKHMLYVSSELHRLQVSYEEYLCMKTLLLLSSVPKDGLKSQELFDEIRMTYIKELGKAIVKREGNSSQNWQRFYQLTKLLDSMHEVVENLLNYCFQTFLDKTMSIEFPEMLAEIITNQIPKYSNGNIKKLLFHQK
human RAR-related Orphan Receptor beta (RORb), RORB (gene 6096), sequence (Q92753 whole entry, looked up, the tested form may be a part): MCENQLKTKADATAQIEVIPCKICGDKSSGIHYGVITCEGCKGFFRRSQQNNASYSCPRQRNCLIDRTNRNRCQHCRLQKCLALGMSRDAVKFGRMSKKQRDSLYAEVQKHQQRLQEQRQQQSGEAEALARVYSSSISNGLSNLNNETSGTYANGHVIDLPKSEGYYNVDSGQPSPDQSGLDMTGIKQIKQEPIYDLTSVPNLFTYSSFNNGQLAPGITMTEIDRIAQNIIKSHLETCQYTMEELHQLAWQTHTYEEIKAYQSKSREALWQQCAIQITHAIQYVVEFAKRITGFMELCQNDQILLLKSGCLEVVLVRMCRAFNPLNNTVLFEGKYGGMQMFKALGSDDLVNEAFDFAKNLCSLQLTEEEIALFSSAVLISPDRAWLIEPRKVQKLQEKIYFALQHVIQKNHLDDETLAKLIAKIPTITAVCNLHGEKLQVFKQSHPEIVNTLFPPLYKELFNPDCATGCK

Turning to `CC(C)C#N`, the compound was called inactive in [1], in experiment [2], in experiment [3], in experiment [4], in experiment [5] and in experiment [6]. For the same compound, the result in experiment [7] was inactive.
Consider `CC(C)CCCCCCCOC(=O)c1ccccc1C(=O)OCCCCCCCC(C)C`, for which the outcome in [8], in experiment [9], in [2], in experiment [3], in experiment [4] and in [10] was inactive. Also, in experiment [11], the result was inactive.
Take `CC(=O)/C=C/c1ccccc1`: the outcome in experiment [9], in experiment [1], in experiment [12], in [6], in experiment [11] and in experiment [13] was inactive. Moreover, the compound was classed as inactive in experiment [14]. Further, in experiment [7], the AC50 is 32.1 µM (active).
For the compound `C[C@]12CC[C@H]3[C@@H](CC[C@@]45O[C@@H]4C(O)=C(C#N)C[C@]35C)[C@@H]1CC[C@@H]2O`, the result in [9], in experiment [1], in [12], in experiment [5], in experiment [6] and in experiment [7] was inactive. For the same compound, the result in experiment [14], in [15], in experiment [16] and in [17] was inactive. Moreover, the concentration at half-maximal activity (AC50) in experiment [17] was 67 µM (active).
As for `O=C1C(Cl)=C(Cl)C(=O)C(Cl)=C1Cl`, the compound was classed as inactive in experiment [18], in experiment [9], in experiment [1], in experiment [12], in experiment [10] and in [5]. The result in experiment [6], in experiment [13], in experiment [14], in experiment [15], in experiment [17] and in [20] was inactive. Besides, the concentration at half-maximal activity (AC50) in [8] is 72.4 µM (active); in experiment [15], 58.9 µM (active); in [16] it was 21.6 µM (active) and 44.2 µM (active); in experiment [17], 4.93 µM (active); in experiment [19] it was 73.4 µM (active) and 73.7 µM (active); in experiment [20] it was 84.7 µM (active).
As for `O=[N+]([O-])c1cc(C(F)(F)F)c(Cl)c([N+](=O)[O-])c1Cl`, the call in experiment [18], in experiment [8], in [1] and in [5] was inactive. Further, the AC50 in experiment [4] was 33.4 µM (active); in [10], 53.3 µM (active); in experiment [6], 41.1 µM (active); in experiment [15] it was 35.2 µM (active); in experiment [16], 35.6 µM (active); in experiment [17], 22.2 µM (active). Also, the AC50 in experiment [19] was 35.9 µM (active); in [20], 21.9 µM (active).
As to `CCNCC`, the compound was called inactive in [2], in experiment [3] and in experiment [7].
For `CCCCCc1cc(O)cc(O)c1`, the AC50 was 155 µM (active) in experiment [8] and 10.5 µM (active) in experiment [7]. Besides, the result in experiment [9], in experiment [10], in experiment [6], in experiment [13], in [14] and in experiment [17] was inactive. In addition, the result in experiment [19] and in [20] was inactive.
Regarding `O=[N+]([O-])O`, the compound was called inactive in [2], in experiment [3], in experiment [7], in experiment [15], in experiment [16] and in [19].
Consider `CC(C)(Cl)Cl`, for which the compound was classed as inactive in [12], in [2], in experiment [3], in experiment [5], in experiment [6] and in experiment [7]. The outcome in experiment [16] and in [17] was inactive.

For the origin of these results see PubChem BioAssay (EPA / NIEHS).
